SW480 rereplic: inducers of DNA re-replication in SW480 colon cancer cells | SW480 DNA re-replication, Hoechst DNA content imaging, 48 h | Potency, µM (doses to about 46.1 µM), for the others: at the highest dose re-replication activation, usual class: activators | 1.8% of 340,000 active; note: % of control where 0% means no effect; nearly all actives have a fitted effect of over 55% in size
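First, 250 cells per well were seeded. Next, compound or vehicle (23 nL) was pinned in, plates sat 48 hr at 37 C. Finally Hoechst was added for 40 min before fluorescence scanning.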
PINK1 modulator: PINK1 expression modulation; Potency, µM (top dose mostly 76.6 µM), without a hit: at the highest dose activation (PINK1 increase), actives largely listed as activators; AID 624263; PINK1 immunofluorescence, high-content cytometry, 24 h; 0.2% of 410,000 active; active = well fitted activation curve with a large enough effect; inconclusive = small, poorly fitted or top-dose-only effect; cell line not stated here; note: % of control where 0% means no effect; nearly all actives have a fitted effect of over 65% in size
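A stable cell line was treated with compounds at 5 concentrations for 24 hours, with CCCP as control. PINK1 levels and mitochondrial localization were measured by immunofluorescence with mitochondrial, cell and nuclear markers after fixation, read by laser-scanning cytometry.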
KB-3-1 tox: kills parental KB-3-1 adenocarcinoma cells. KB-3-1 viability, CellTiter-Glo ATP luminescence, 72 h. Potency, µM (doses to about 46.1 µM), actives largely listed as cytotoxic. 1.4% of 400,000 active. AID 1347075; note: % is set by controls: 0 for no effect and ±100 for the full control effect; nearly all actives have a fitted effect of over 60% in size
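Cells are dispensed, compounds pinned in, plates held at 37 °C for 72 h, then CellTiter-Glo is added and luminescence read after 10 minutes. Cell line: parental KB-3-1 in phenol-red-free DMEM, 10% FBS.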
KB-V1 MDR tox: kills drug-selected multidrug resistant KB-V1 cells. AID 1347076. Potency, µM (series often up to 46.1 µM), hits mostly cytotoxic. 3.4% of 400,000 active. KB-V1 MDR cells viability, CellTiter-Glo, 72 h; note: % is set by controls: 0 for no effect and ±100 for the full control effect; nearly all actives have a fitted effect of over 60% in size
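Cytotoxicity toward P-gp-expressing KB-V1 cells was determined as loss of CellTiter-Glo luminescence after 72 h at 37 degrees C. Compounds were tested in quantitative HTS format across a concentration range, with curves fitted to normalized data.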
MCF10A rerep: induces DNA re-replication in MCF 10a normal breast cells. AID 624296. MCF 10A DNA re-replication, Hoechst nuclear intensity, 48 h. Potency, µM (top dose mostly 46.1 µM), without a hit: at the highest dose activity, positive = re-replication, hits mostly activators. 2.9% of 350,000 active; note: % of control where 0% means no effect; nearly all actives have a fitted effect of over 50% in size
Numbers without * were called inactive; i = inactive; u = inconclusive; x = no result shown; ! = repeats disagree; [ ] = remark or other dose. In the library only some 6.7% were active in any assay of this set; here they are far more common. Unless noted, calls come from the whole dose curve; as a rule, active = well fitted curve in the direction sought with a large enough effect; inconclusive = small, poorly fitted or top-dose-only effect, or another doubt; inactive = no such curve, though single readings can be large; an effect the other way counts as inactive or inconclusive. Potency is the fitted concentration of half-maximal effect.

SMILES	SW480 rereplic	PINK1 modulator	KB-3-1 tox	KB-V1 MDR tox	MCF10A rerep
COC(=O)c1c(N)n(CCCN2CCOCC2)c2nc3ccccc3nc12	u	2%	i	i	u
COC(=O)CNC(c1ccccc1)c1cc(Br)ccc1NC(=O)CCN1CCOCC1 (stereo not drawn)	u	8%	i	u	18µM*
Nc1cccnc1S(=O)(=O)c1ccccc1	-1%	1%	i	u	5%
O=C(Nc1ccc2oc(-c3ccccc3)nc2c1)c1cccs1	-5%	10%	i	i	8%
CCc1nn(C(C)C(=O)N2CCN(c3ccc(OC)cc3)CC2)c(=O)c2cc3occc3n12 (stereo not drawn)	u	3%	9.2µM*	i	u
CCCCn1c(N)c(N(CCOC)C(=O)c2cc(-c3ccccc3Cl)nc3ccccc23)c(=O)[nH]c1=O	20%	5%	i	i	3%
Cc1ccc(N(CN2CCCC2=O)C(=O)c2ccc(C)c(C)c2)cc1	-8%	-3%	i	8.2µM*	5%
Cn1cc2ccc(-c3ccc4ncnc(NCc5cccs5)c4c3)cc2n1	x	x	i	i	x
COn1c2c(c3c4nonc4ccc31)CCCC2	3%	-1%[38.3 µM]	i	18µM*	10%
Cc1cc(C)c2oc(-c3cccc(NC(=O)COc4ccc([N+](=O)[O-])cc4)c3)nc2c1	x	1%	x	x	x
CCOc1ccc(OCC)c(NC(=O)c2nnn(CC(=O)Nc3cc(C)cc(C)c3)c2N)c1	u	-2%	i	i	18µM*
COc1ccc(NC(=O)Cn2nnc(C(=O)NCCc3ccccc3)c2N)c(OC)c1	1%	4%	i	i	1%
Cc1ccc(C)c(Nc2nnc(-c3ccc(C)c(S(=O)(=O)NCC4CCCO4)c3)c3ccccc23)c1 (stereo not drawn)	x	0%	u	i	x
Cc1nc(-c2cccnc2)sc1C(=O)Nc1cccc(C(F)(F)F)c1	-3%	-3%	i	16µM*	8%
Cc1ccccc1NS(=O)(=O)c1ccc(N2CCCC2=O)cc1	3.7µM*	3%	5.2µM*	2.6µM*	12µM*
Cc1cccnc1NCc1ccc(O)c2ncccc12	u	14µM*	u	u	u
Cc1cc(C)nc(NCCCc2ccccc2)n1	-3%	2%[38.3 µM]	i	i	-10%
Nc1nnn(CC(=O)N/N=C/C=C/c2ccccc2)n1	-41%	-1%	i	i	-1%
O=C(OCc1ccco1)c1cccnc1	u	-2%	i	i	13µM*
COc1cc2c(cc1OC)C(c1cc3cc4c(cc3[nH]c1=O)OCO4)N(C(=O)C(C)C)CC2 (stereo not drawn)	u	-2%[38.3 µM]	i	i	8.2µM*
COc1ccc([C@H]2CC(=O)C[C@@H](CCn3nnc4ccccc43)O2)cc1	x	0%	i	u	x
COc1cc(-c2ccc(NC(=O)c3ccc(C)cc3)c(OC)c2)ccc1NC(=O)c1ccc(C)cc1	2.6µM*	3%[38.3 µM]	i	i	1.6µM*
CCC1(c2ccc(F)cc2)NC(=O)N(CC(=O)Nc2ccc(N3CCCCC3)cc2)C1=O (stereo not drawn)	1%	-2%	i	23µM*	1%
CCCCc1c(-c2ccccc2OC)ncn1CCc1ccccc1Cl	x	u	u	18µM*	x
Cc1ccsc1C(=O)N1CCCC(CCC(=O)N2CCN(c3ccccn3)CC2)C1 (stereo not drawn)	-18%	2%	i	u	6.5µM*
Cc1nc(SCC(=O)N(C)Cc2ccco2)c2c(C)c(C)sc2n1	26%	-1%	u	u	u
N#Cc1c(N)n(-c2ccc(C(=O)O)cc2)c2nc3ccccc3nc12	u	1%	i	i	18µM*
COc1ccc(C(=O)NCCN2Cc3cc(C)ccc3OC(C)C2)c(OC)n1 (stereo not drawn)	x	-1%	x	x	x
CCOc1ccc(NC(=O)CCC(=O)NNC(=O)Nc2cccc(Cl)c2)cc1	u	5%	i	u	0.18µM*
CC(C)(C)c1ccc(OCc2ccc(C(=O)N3CCOCC3)o2)cc1	u	1%	i	26µM*	9%
